Measured values: PubChem BioAssay (Tox21)
Results filed as inconclusive are left out. The source made the active and inactive calls. Unless noted, calls come from the whole dose curve; as a rule, active = well fitted curve in the direction sought with a large enough effect in the repeat runs; inconclusive = weak or mixed curves; inactive = no such curve, though single readings can be large; an effect the other way counts as inactive or inconclusive.

Legend:
[1] = qHTS assay to identify aromatase inhibitors - cell viability counter screen (AID 743084);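 note: cells stimulated with testosterone during compound exposure; nearly all actives have a fitted effect of over 55% in size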
[2] = target: Aryl hydrocarbon receptor (Homo sapiens) (UniProt P35869); test: qHTS assay to identify small molecule that activate the aryl hydrocarbon receptor (AhR) signaling pathway (AID 743085);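 note: HG2L7.5c1 human HepG2 liver cells with stably integrated DRE-driven firefly reporter; series mostly up to about 70 µM; nearly all actives have a fitted effect of over 15% in size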
Method in brief: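 Cell line HG2L7.5c1 (human hepatoma, 20× DRE-luc). Plated, 5 h 37C, compound/DMSO added, 24 h 37C. CellTiter-Fluor 30 min 37C → fluorescence; then ONE-Glo 30 min RT → luminescence.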

[3] = qHTS assay to identify small molecule that activate the aryl hydrocarbon receptor (AhR) signaling pathway - cell viability counter screen (AID 743086);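 note: HepG2 liver cells carrying the AhR DRE luciferase reporter; series mostly up to about 70 µM; nearly all actives have a fitted effect of over 45% in size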
Method in brief: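 HepG2-AhR-luc (HG2L7.5c1) cells, 4000/well, were preincubated 5 h at 37C, exposed to compound in qHTS format for 24 hr at 37C, then given CellTiter-Fluor for 30 min; viability was read as fluorescence in the reporter wells.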

[4] = target: Peroxisome proliferator-activated receptor gamma (Homo sapiens) (UniProt P37231); test: qHTS assay to identify small molecule agonists of the peroxisome proliferator-activated receptor gamma (PPARg) signaling pathway (AID 743094; active = well fitted activation curve with a large enough effect in the signal ratio in the repeat runs, not every such curve was filed as active; the % refers to the signal ratio)
Method in brief: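 Cell-based bla reporter, HEK293H background, PPARg-driven UAS. Pre-incubation 5 h, 37C, 5% CO2. Compound 17 h, 37C. Substrate 1 h RT; fluorescence.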

[5] = target: Peroxisome proliferator-activated receptor gamma (Homo sapiens) (UniProt P37231); test: qHTS assay to identify small molecule antagonists of the peroxisome proliferator-activated receptor gamma (PPARg) signaling pathway (AID 743191; calls by dose curve; note: series mostly up to about 63 µM; nearly all actives have a fitted effect of over 30% in size)
Method in brief: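 GeneBLAzer PPARg UAS-bla HEK293H cells carrying a UAS-driven beta-lactamase reporter were plated at 3000 cells/well, preincubated 5 h at 37C, then given compound for 17 h at 37C; LiveBLAzer B/G FRET substrate was read after 1 h at room temperature.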

[6] = qHTS assay to identify small molecule antagonists of the peroxisome proliferator-activated receptor gamma (PPARg) signaling pathway - cell viability counter screen (AID 743194); note: nearly all actives have a fitted effect of over 55% in size
Method in brief: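 PPARg-UAS-bla HEK293H cells were plated, rested 5 h at 37 C, then treated with compounds plus rosiglitazone (50 nM final) for 17 h at 37 C; viability was then read by CellTiter-Glo luminescence after 30 min at room temperature.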

[7] = qHTS assay for small molecule activators of the heat shock response signaling pathway - cell viability counter screen (AID 743209); note: nearly all actives have a fitted effect of over 50% in size
Method in brief: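 Same-well multiplex: after 2.5 h room-temperature incubation with LiveBLAzer B/G substrate and fluorescence reading, CellTiter-Glo reagent was added to HSE-bla HeLa cells that had received compound for 5 h at 37 C; luminescence read after 30 min.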

[8] = qHTS assay for small molecule activators of the heat shock response signaling pathway (AID 743210; active = well fitted activation curve with a large enough effect in the signal ratio in the repeat runs, with a control signal flat, not every such curve was filed as active; the % refers to the signal ratio; note: series mostly up to about 63 µM)
Method in brief: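 Heat shock element–beta-lactamase HeLa reporter cells; qHTS with compounds for 5 h at 37 C; detection by FRET substrate fluorescence after 2.5 h at RT.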

[9] = qHTS assay to identify small molecule agonists of the peroxisome proliferator-activated receptor delta (PPARd) signaling pathway - cell viability counter screen (AID 743211); note: nearly all actives have a fitted effect of over 55% in size
Method in brief: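 HEK293H PPARd-bla, 3000 cells/well; 5 h preincubation 37C/5% CO2; cpd in DMSO, 17 h 37C; B/G FRET substrate 2 h RT; CellTiter-Glo 30 min RT, luminescence.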

[10] = target: Peroxisome proliferator-activated receptor delta (Homo sapiens) (UniProt Q03181); test: qHTS assay to identify small molecule agonists of the peroxisome proliferator-activated receptor delta (PPARd) signaling pathway (AID 743212; calls by dose curve)
Method in brief: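 Beta-lactamase reporter read by fluorescence (LiveBLAzer B/G FRET, 2 h, room temperature). Test agents, in DMSO, incubated at 37 C with PPARd-bla HEK293H cells.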

[11] = qHTS assay to identify small molecule antagonists of the peroxisome proliferator-activated receptor delta (PPARd) signaling pathway - cell viability counter screen (AID 743213); note: nearly all actives have a fitted effect of over 50% in size
Method in brief: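 Luminescence from CellTiter-Glo, added after the bla read and incubated 30 min at room temperature, gives viability of HEK293H PPARd-bla cells exposed to compounds for 17 h at 37 C with 300 nM L165041.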

[12] = target: Peroxisome proliferator-activated receptor delta (Homo sapiens) (UniProt Q03181); test: qHTS assay to identify small molecule antagonists of the peroxisome proliferator-activated receptor delta (PPARd) signaling pathway (AID 743215; active = well fitted inhibition curve with a large enough effect in the signal ratio in the repeat runs, not every such curve was filed as active; the % refers to the signal ratio;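 note: cells stimulated with agonist L165041 at 300 nM final during compound exposure; series mostly up to about 62 µM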)
Method in brief: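 Fluorescence from cleaved LiveBLAzer B/G FRET substrate (2 h, room temperature) reports PPARd-driven beta-lactamase in HEK293H UAS-bla cells. Cells had been treated 17 h at 37 C with compound plus 300 nM final L165041.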

[13] = qHTS assay to identify small molecule antagonists of the farnesoid-X-receptor (FXR) signaling pathway - cell viability counter screen (AID 743221; active = well fitted cell-killing curve with a large enough effect in the repeat runs, not every such curve was filed as active; note: nearly all actives have a fitted effect of over 50% in size)
Method in brief: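 Luminescence from CellTiter-Glo measures cytotoxicity in GeneBLAzer FXR-UAS-bla HEK 293T cells. Cells were exposed to compounds with 50 uM chenodeoxycholic acid (final) for 16 h at 37 C, in wells also used for the reporter readout.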

[14] = target: Vitamin D3 receptor (Homo sapiens) (UniProt P11473); test: qHTS assay to identify small molecule antagonists of the vitamin D receptor (VDR) signaling pathway (AID 743223; active = well fitted inhibition curve with a large enough effect in the signal ratio in the repeat runs, not every such curve was filed as active; the % refers to the signal ratio)
Method in brief: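 Antagonist mode uses 1alpha,25-dihydroxyvitamin D3 at 3 nM final as stimulus. VDR-bla cells receive compounds in DMSO, incubate 16 h at 37C, then a beta-lactamase FRET substrate for 2 h at room temperature before fluorescence measurement.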

[15] = qHTS assay for small molecule agonists of the antioxidant response element (ARE) signaling pathway (AID 743202; active = well fitted activation curve with a large enough effect in the signal ratio in the repeat runs, not every such curve was filed as active; the % refers to the signal ratio)
Method in brief: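 Following a 16 h, 37 C exposure of reporter HepG2 cells (ARE-driven beta-lactamase, 2,000 cells/well) to compounds, FRET substrate was applied for 2 h at room temperature and fluorescence intensity recorded.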

[16] = qHTS assay for small molecule agonists of the antioxidant response element (ARE) signaling pathway - cell viability counter screen (AID 743203; calls by dose curve; note: nearly all actives have a fitted effect of over 55% in size)
Method in brief: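 Measured in the same wells as the beta-lactamase ARE reporter, this read-out is CellTiter-Glo luminescence from HepG2 ARE-bla cells given compounds for 16 hrs.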

[17] = qHTS assay to identify small molecule agonists of the farnesoid-X-receptor (FXR) signaling pathway - cell viability counter screen (AID 743218); note: nearly all actives have a fitted effect of over 45% in size
Method in brief: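 Readout: CellTiter-Glo luminescence, 30 min RT, multiplexed after the FXR-bla FRET reading. HEK 293T FXR-UAS-bla cells received compound 5 h post-plating and were incubated 16 h at 37 C.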

[18] = target: Vitamin D3 receptor (Homo sapiens) (UniProt P11473); test: qHTS assay to identify small molecule agonists of the vitamin D receptor (VDR) signaling pathway (AID 743222; calls by dose curve)
Method in brief: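 Following 4 h attachment at 37C, VDR-bla cells (2,000 per well) received DMSO-dissolved compounds or controls. After 16 h incubation, LiveBLAzer B/G FRET substrate was added and fluorescence read 2 h later at room temperature.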

[19] = target: Bile acid receptor (Homo sapiens) (UniProt Q96RI1); test: qHTS assay to identify small molecule antagonists of the farnesoid-X-receptor (FXR) signaling pathway (AID 743217; active = well fitted inhibition curve with a large enough effect in the signal ratio in the repeat runs, not every such curve was filed as active; the % refers to the signal ratio)
Method in brief: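 FRET fluorescence after 2 h room-temperature LiveBLAzer loading gives the readout. Prior step: FXR-bla HEK 293T cells, seeded and incubated 5 h, received test compounds plus 50 uM final CDCA for 16 h at 37 °C.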

[20] = target: Bile acid receptor (Homo sapiens) (UniProt Q96RI1); test: qHTS assay to identify small molecule agonists of the farnesoid-X-receptor (FXR) signaling pathway (AID 743220; active = well fitted activation curve with a large enough effect in the signal ratio in the repeat runs, not every such curve was filed as active; the % refers to the signal ratio)
Method in brief: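 FXR-UAS-bla HEK 293T cells carrying a UAS-driven beta-lactamase reporter were plated for 5 h at 37C/5% CO2, then exposed to DMSO-dissolved Tox21 10K compounds for 16 h at 37C. A LiveBLAzer B/G FRET substrate was loaded for 2 h at room temperature before fluorescence reading.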

Measured: Potency

Sequence of Aryl hydrocarbon receptor (Homo sapiens) (P35869 whole entry, looked up): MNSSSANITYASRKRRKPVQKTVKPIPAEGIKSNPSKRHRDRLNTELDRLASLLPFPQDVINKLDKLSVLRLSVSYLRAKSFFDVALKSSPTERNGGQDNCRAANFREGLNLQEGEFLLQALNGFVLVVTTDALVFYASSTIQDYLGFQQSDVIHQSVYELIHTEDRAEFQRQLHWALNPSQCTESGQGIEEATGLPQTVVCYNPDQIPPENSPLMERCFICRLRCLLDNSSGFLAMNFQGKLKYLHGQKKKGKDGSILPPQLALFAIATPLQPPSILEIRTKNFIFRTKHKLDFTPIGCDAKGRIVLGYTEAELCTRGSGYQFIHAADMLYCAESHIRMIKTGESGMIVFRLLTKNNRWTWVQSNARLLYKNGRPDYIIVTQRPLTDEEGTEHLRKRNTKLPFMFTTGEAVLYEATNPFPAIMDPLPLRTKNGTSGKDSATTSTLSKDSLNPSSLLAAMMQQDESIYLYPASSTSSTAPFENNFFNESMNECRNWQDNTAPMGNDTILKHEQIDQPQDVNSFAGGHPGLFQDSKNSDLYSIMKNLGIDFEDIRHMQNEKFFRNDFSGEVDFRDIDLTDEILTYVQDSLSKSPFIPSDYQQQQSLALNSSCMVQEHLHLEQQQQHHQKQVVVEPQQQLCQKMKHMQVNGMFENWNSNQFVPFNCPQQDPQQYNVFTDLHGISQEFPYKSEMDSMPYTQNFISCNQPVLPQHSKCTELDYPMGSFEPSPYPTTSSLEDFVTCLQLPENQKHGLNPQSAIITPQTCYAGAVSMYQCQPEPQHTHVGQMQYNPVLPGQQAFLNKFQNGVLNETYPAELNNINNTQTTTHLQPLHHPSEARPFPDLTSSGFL
Sequence of Peroxisome proliferator-activated receptor gamma (Homo sapiens) (P37231 whole entry, looked up): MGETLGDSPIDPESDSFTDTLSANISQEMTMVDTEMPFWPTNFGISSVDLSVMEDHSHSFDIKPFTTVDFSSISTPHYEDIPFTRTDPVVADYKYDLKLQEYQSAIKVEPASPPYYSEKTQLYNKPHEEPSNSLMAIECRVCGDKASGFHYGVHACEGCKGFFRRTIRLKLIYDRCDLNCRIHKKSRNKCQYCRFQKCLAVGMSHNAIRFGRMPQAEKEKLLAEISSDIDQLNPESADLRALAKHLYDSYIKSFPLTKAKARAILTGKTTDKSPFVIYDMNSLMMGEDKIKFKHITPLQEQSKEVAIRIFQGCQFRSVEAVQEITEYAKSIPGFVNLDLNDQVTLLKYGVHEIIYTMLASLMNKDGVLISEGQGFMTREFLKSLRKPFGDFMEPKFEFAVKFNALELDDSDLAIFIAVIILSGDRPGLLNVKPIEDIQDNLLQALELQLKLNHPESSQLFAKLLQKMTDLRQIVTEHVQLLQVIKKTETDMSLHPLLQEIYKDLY
Sequence of Peroxisome proliferator-activated receptor delta (Homo sapiens) (Q03181 whole entry, looked up): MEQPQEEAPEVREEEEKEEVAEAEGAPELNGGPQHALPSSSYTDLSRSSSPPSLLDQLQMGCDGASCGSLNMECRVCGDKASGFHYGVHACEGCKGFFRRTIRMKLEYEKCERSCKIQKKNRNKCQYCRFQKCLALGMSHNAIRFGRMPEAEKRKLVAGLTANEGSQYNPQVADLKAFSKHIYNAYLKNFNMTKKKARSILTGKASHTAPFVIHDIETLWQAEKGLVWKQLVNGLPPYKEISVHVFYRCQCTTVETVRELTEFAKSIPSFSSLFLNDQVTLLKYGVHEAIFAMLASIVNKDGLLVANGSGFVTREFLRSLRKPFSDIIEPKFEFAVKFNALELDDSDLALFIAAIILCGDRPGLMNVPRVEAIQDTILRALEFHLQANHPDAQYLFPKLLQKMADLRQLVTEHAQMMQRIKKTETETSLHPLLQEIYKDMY
Sequence of Bile acid receptor (Homo sapiens) (Q96RI1 whole entry, looked up): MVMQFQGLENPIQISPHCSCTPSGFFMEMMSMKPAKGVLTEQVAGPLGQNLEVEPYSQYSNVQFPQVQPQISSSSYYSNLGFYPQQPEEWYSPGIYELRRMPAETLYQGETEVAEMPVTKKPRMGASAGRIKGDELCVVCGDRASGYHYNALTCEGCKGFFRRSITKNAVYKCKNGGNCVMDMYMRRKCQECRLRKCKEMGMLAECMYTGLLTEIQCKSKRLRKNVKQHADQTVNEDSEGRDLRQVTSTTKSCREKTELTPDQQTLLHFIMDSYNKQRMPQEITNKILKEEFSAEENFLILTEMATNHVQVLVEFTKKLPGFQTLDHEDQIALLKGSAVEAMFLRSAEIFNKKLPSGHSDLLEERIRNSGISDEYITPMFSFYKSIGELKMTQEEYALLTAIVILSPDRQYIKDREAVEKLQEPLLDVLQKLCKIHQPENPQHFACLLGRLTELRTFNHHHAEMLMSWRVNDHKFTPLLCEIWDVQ
Sequence of Vitamin D3 receptor (Homo sapiens) (P11473 whole entry, looked up): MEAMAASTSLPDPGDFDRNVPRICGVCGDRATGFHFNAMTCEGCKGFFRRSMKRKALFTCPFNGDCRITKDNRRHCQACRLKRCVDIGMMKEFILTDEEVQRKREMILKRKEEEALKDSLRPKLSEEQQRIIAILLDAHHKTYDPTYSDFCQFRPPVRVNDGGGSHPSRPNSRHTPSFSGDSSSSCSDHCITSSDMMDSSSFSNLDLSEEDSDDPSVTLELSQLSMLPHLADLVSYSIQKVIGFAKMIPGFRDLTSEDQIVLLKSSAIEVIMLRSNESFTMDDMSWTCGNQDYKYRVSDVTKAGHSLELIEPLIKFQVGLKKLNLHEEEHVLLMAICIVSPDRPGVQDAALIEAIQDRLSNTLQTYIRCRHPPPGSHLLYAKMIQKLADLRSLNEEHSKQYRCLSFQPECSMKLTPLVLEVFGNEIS

NC(=O)CC[C@@H](N)C(=O)O
not listed: [15] | [16] | [17] | [18] | [19] | [20]
inactive: all other assays above

CC(C)(C)C(=O)CCc1ccc(Cl)cc1
not listed: [7] | [19] | [20]
inactive: all other assays above

CC(C)(C)OC=O
not listed: [6] | [10] | [12]
inactive: all other assays above

CCC(C)c1nccnc1OC (centres undefined)
not listed: [7] | [11]
inactive: all other assays above

NC[C@H]1O[C@H](O[C@H]2[C@H](O)[C@@H](O[C@H]3O[C@H](CO)[C@@H](O)[C@H](N)[C@H]3O)[C@H](N)C[C@@H]2N)[C@H](N)[C@@H](O)[C@@H]1O
not listed: [6] | [8] | [10] | [12] | [19] | [20]
inactive: all other assays above

COC(=O)N/N=C/c1c[n+]([O-])c2ccccc2[n+]1[O-]
not listed: [14] | [15] | [17] | [18]
inactive: all other assays above

Cc1ccc(N)nc1
not listed: [7] | [10] | [14] | [18]
inactive: all other assays above

CC(=O)c1c(C)cc(C(C)(C)C)cc1C
not listed: [15] | [19] | [20]
inactive: all other assays above
